The list is not random: actives were taken first. Their share in the collection is about 4.8%.
ssDAF-12 act = activators of S. stercoralis DAF-12 nuclear receptor | HEK293 ssDAF-12/GRIP1 lit1-tk-luc reporter, luminescence; % of 3 µM dafachronic acid response | activation, % at 6.8 µM | 370,000 tested, 1% active;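 active means activation above the mean over all tested compounds plus 3 SD, cut at about 0.9% in these data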;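 further: 0% = DMSO-only wells and 100% = 3 µM delta7-dafachronic acid wells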
hcDAF12 agonist = activates DAF-12 receptor from parasite H. contortus; HEK293 hcDAF-12 lit1-tk-luc reporter, luminescence; 0% DMSO, 100% Δ7-dafachronic acid; activation, % at 6.8 µM; 370,000 tested, 1.4% active;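 active means activation above the mean of all tested compounds plus 3 SD, cut at about 5.5% in these data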;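 further: 100% = response to 3 µM Δ7-dafachronic acid high control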
DAX1 inh-1 = DAX1 (NR0B1) inhibition, primary screen; HEK293T StAR-luciferase reporter, SF-1/DAX-1 repression relief; inhibition, % at 6.8 µM; 370,000 tested, 1.1% active; AID 652010;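 active means inhibition above the mean over all tested compounds plus 3 SD, cut at about 3.6% in these data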;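 further: 0% = DAX-1 cells with DMSO and 100% = cells lacking DAX-1 with DMSO; higher inhibition means more luminescence from relief of DAX-1 repression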
SMARCA2 activ = SMARCA2 function activation, primary screen | activation, % at 9.1 µM | MG213 cells, MMTV-luciferase reporter, dexamethasone, overnight | 370,000 tested, 1% active; in the data active means activation above about 7.8%;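 further: 0% = vehicle wells and 100% = reference activator wells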
DAX1 inh-2 = inhibitors of human orphan nuclear receptor DAX1 (NR0B1). HEK293 Gal4-DAX1 luciferase reporter, luminescence. 340,000 tested, 0.99% active. AID 504766. inhibition, % at 6.75 µM;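 active means inhibition above the mean over all tested compounds plus 3 SD, cut at about 4.2% in these data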;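 further: 0% = DAX1-transfected cells with DMSO and 100% = empty-vector control cells with DMSO; inhibition shows as a rise in luminescence from relieved DAX1 repression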
Target sequence (P51843 207-470 limits assumed): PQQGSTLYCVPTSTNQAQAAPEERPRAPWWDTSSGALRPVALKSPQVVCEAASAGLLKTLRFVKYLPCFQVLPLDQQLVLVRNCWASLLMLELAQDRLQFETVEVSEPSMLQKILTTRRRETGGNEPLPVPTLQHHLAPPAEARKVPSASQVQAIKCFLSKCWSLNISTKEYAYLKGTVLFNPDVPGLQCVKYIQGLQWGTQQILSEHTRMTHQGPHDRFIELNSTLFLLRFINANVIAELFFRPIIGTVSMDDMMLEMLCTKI
hgDAF12 agonist = activates the H. glycines DAF-12 receptor ligand-binding domain. HEK293 GAL4-hgDAF12 UAS-luciferase reporter, agonist luminescence; normalized to butyrate control. activation, % at 6.8 µM. 370,000 tested, 1.8% active;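 active means activation above a cutoff set at the mean of all screened compounds plus 3 SD, cut at about 10% in these data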;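 further: 0% = DMSO wells and 100% = sodium butyrate wells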
DAX1 conf = confirmation of human DAX1 (NR0B1) inhibitors; shares compounds with DAX1 inh-1; HEK293T StAR-promoter luciferase reporter, SF-1/DAX-1 repression; inhibition, % at 6.8 µM; 2,400 tested, 87% active; AID 652134;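 active means inhibition above the average of every tested compound plus 3 SD, cut at about 3.8% in these data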;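 further: 0% = DAX-1 cells with DMSO and 100% = no DAX-1 control cells with DMSO; active compounds raise luminescence by relieving repression of the StAR reporter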
Target sequence (P51843 whole entry, looked up): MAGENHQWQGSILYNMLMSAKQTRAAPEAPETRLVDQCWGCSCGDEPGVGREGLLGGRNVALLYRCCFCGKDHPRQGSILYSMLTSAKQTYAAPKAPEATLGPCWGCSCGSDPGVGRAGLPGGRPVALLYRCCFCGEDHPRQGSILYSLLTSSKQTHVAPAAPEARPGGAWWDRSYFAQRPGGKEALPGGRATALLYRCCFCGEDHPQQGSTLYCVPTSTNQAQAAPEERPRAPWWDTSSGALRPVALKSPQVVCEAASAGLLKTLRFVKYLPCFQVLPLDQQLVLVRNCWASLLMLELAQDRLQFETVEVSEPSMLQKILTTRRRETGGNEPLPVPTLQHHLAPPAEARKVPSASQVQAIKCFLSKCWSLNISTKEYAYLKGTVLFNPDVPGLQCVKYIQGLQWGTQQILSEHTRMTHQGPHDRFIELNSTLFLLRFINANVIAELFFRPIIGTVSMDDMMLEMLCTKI
SF1 mutant ctr = nonselective inhibitor or artifact in SF-1 mutant DAX1 counter-screen. HEK293 StAR-luciferase, SF-1 AF2 mutant, luminescence. 2,400 tested, 78% active. shares compounds with DAX1 inh-1. inhibition, % at 6.8 µM. AID 652136;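 active means inhibition above the mean of all tested compounds plus 3 SD, cut at about 3% in these data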;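 further: 0% = DAX-1 transfected cells with DMSO and 100% = cells without DAX-1 with DMSO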
LXR ag = activates human LXR-beta, counter-screen for hcDAF-12 agonists; shares compounds with hcDAF12 agonist; HEK293 Gal4-LXR tk-luc reporter, luminescence, 24 h; normalized: DMSO 0%, positive control 100%; 3,400 tested, under 10 active; AID 743027; activation, % at 6.8 µM;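 active means mean percent activation of the reporter above a cutoff set as the average over tested compounds plus their standard deviation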
hcDAF12 conf = hcDAF-12 agonism, confirmation assay. shares compounds with hcDAF12 agonist. HEK293 hcDAF-12 lit1-tk-luc reporter, luminescence; % of Δ7-dafachronic acid response. activation, % at 6.8 µM. 3,400 tested, 61% active. AID 743032;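 active means mean activation across triplicate tests above the threshold derived from the earlier primary screen, cut at about 5.5% in these data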;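 further: 0% = DMSO only wells and 100% = 3 µM Δ7-dafachronic acid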
hgDAF12 conf = hgDAF-12 agonism, confirmation assay; shares compounds with hgDAF12 agonist; HEK293 GAL4-hgDAF12 luciferase reporter, agonist mode; percent of butyrate response; activation, % at 6.8 µM; 3,300 tested, 80% active;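 active means mean activation over triplicate wells above the hit cutoff derived from the earlier primary screen, cut at about 11% in these data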;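 further: 0% = DMSO low control and 100% = 2 mM sodium butyrate high control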
LXR ag 2 = LXR-beta agonism as DAF-12 counter-screen; activation, % at 6.8 µM; 3,300 tested, under 10 active; HEK293 Gal4-LXR luciferase reporter, 24 h; shares compounds with hgDAF12 agonist;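 active means mean activation of the triplicate above a set limit carried over from the primary screen, none filed active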
Active calls of the source: *.

What do the screens show for `CCOc1ccc(-c2nnc(SCC(=O)N3CCNC3=O)o2)cc1`?
ssDAF-12 act: 1; hcDAF12 agonist: 6.2*; DAX1 inh-1: 6.2*; SMARCA2 activ: 7; DAX1 inh-2: 1; hgDAF12 agonist: 14*; DAX1 conf: 12*; SF1 mutant ctr: 5.3*; hgDAF12 conf: 15*; LXR ag 2: 1

What do the screens show for `CCOC(=O)C1CCN(C(=O)CCS(=O)(=O)c2ccc3c(c2)CCN3C(=O)CC)CC1`?
ssDAF-12 act: -2; hcDAF12 agonist: -1; DAX1 inh-1: 0; SMARCA2 activ: -1; DAX1 inh-2: -1; hgDAF12 agonist: 1

How did CCOC(=O)c1c(/N=C/c2ccc(OC)cc2O)sc2c1CCN(C)C2 do in these assays?
ssDAF-12 act: -2; hcDAF12 agonist: -2; DAX1 inh-1: -1; SMARCA2 activ: -5; DAX1 inh-2: 0; hgDAF12 agonist: -2

How did CCCCC(=O)Nc1cc(C)c(NC(=O)c2cccs2)cn1 do in these assays?
ssDAF-12 act: -2; hcDAF12 agonist: -2; DAX1 inh-1: 0; SMARCA2 activ: 2; DAX1 inh-2: 0; hgDAF12 agonist: 0

What do the screens show for `O=[N+]([O-])c1ccc(COc2ccc(CN3CCOCC3)cc2)cc1`?
ssDAF-12 act: 0; hcDAF12 agonist: 3; DAX1 inh-1: 7.7*; SMARCA2 activ: 5; DAX1 inh-2: -2; hgDAF12 agonist: 18*; DAX1 conf: 4.2*; SF1 mutant ctr: 1; hgDAF12 conf: 9; LXR ag 2: 1

What do the screens show for `CCCCNC(=S)Nc1ccc(-c2nc3ccc(C)cc3s2)cc1`?
ssDAF-12 act: 1; hcDAF12 agonist: 10*; DAX1 inh-1: 7.1*; SMARCA2 activ: 5; DAX1 inh-2: 1; hgDAF12 agonist: 20*; DAX1 conf: 13*; SF1 mutant ctr: 9.0*; LXR ag: 1; hcDAF12 conf: 5; hgDAF12 conf: 20*; LXR ag 2: 1

Results for COc1cc2c(C#CCCO)c(-c3ccc(C#N)cc3)oc(=O)c2cc1OC ?
ssDAF-12 act: -1; hcDAF12 agonist: -3; DAX1 inh-1: 0; SMARCA2 activ: 2; DAX1 inh-2: 1; hgDAF12 agonist: -1

What do the screens show for `CCOC(=O)c1sc2nc(NC(=O)C(C)(C)C)sc2c1C`?
ssDAF-12 act: 1; hcDAF12 agonist: 4; DAX1 inh-1: 5.2*; SMARCA2 activ: 0; DAX1 inh-2: 1; hgDAF12 agonist: 14*; DAX1 conf: 4.1*; SF1 mutant ctr: 0; hgDAF12 conf: 6; LXR ag 2: 1

What do the screens show for `Fc1ccccc1SCc1nnc(-c2ccccc2Br)o1`?
ssDAF-12 act: 0; hcDAF12 agonist: 5; DAX1 inh-1: 6.5*; SMARCA2 activ: 5; DAX1 inh-2: 0; hgDAF12 agonist: 14*; DAX1 conf: 16*; SF1 mutant ctr: 7.3*; hgDAF12 conf: 20*; LXR ag 2: 1

Results for O=C(COC(=O)c1ccccn1)Nc1cccc(Cl)c1Cl ?
ssDAF-12 act: -1; hcDAF12 agonist: -2; DAX1 inh-1: -1; SMARCA2 activ: 0; DAX1 inh-2: -1; hgDAF12 agonist: 4

What do the screens show for `CCc1ccc(C2=NN(C(C)=O)C(c3ccco3)C2)cc1` (stereo unspecified)?
ssDAF-12 act: 0; hcDAF12 agonist: 4; DAX1 inh-1: 4.9*; SMARCA2 activ: 6; DAX1 inh-2: 3; hgDAF12 agonist: 15*; DAX1 conf: 9.5*; SF1 mutant ctr: 5.5*; hgDAF12 conf: 15*; LXR ag 2: 0

What do the screens show for `O=[N+]([O-])c1ccc(COc2ccc(CN3CCCC3)cc2)cc1`?
ssDAF-12 act: 0; hcDAF12 agonist: 2; DAX1 inh-1: 4.8*; SMARCA2 activ: 1; DAX1 inh-2: 0; hgDAF12 agonist: 15*; DAX1 conf: 6.9*; SF1 mutant ctr: 5.6*; hgDAF12 conf: 13*; LXR ag 2: 0

Results for CCOC(=O)COc1ncn(-c2ccccc2)n1 ?
ssDAF-12 act: -1; hcDAF12 agonist: 0; DAX1 inh-1: 0; SMARCA2 activ: 2; DAX1 inh-2: 0; hgDAF12 agonist: -1

What do the screens show for `O/N=C/c1ccn(-c2ccc(Br)cc2)c1`?
ssDAF-12 act: 0; hcDAF12 agonist: 1; DAX1 inh-1: 5.6*; SMARCA2 activ: 3; DAX1 inh-2: 4.5*; hgDAF12 agonist: 14*; DAX1 conf: 5.9*; SF1 mutant ctr: 3; hgDAF12 conf: 10; LXR ag 2: 0

How did COc1ccc(C(=O)NCCNc2ccccc2[N+](=O)[O-])cc1 do in these assays?
ssDAF-12 act: 0; hcDAF12 agonist: 4; DAX1 inh-1: 8.0*; SMARCA2 activ: 4; DAX1 inh-2: 4; hgDAF12 agonist: 19*; DAX1 conf: 14*; SF1 mutant ctr: 6.7*; hgDAF12 conf: 15*; LXR ag 2: 1

Results for COC(=O)c1ccc(N2Cc3ccccc3/C2=N\C(=O)Nc2ccccc2)cc1 ?
ssDAF-12 act: 0; hcDAF12 agonist: -2; DAX1 inh-1: 0; SMARCA2 activ: -1; DAX1 inh-2: 0; hgDAF12 agonist: -1

What do the screens show for `Cc1cc(C(=O)NCc2ccco2)on1`?
ssDAF-12 act: -1; hcDAF12 agonist: 1; DAX1 inh-1: 0; SMARCA2 activ: 5; DAX1 inh-2: 0; hgDAF12 agonist: 5

Source: PubChem BioAssay
